Only some compounds are listed: those with a hit (about 11% of all), similar ones and a draw of the others.
Tau fibril FP: inhibitors of human tau fibril formation | P10636 | K18 P301L tau heparin fibrillization, Alexa594 FP, 6 h | Potency, µM (highest dose often 57.7 µM), for inactives: top-dose activity, negative = inhibition, actives largely listed as inhibitors | 0.39% of 280,000 active | AID 1468; also: potency is read from the fitted curve at half-maximal effect; nearly all actives have a fitted effect of over 55% in size
Target sequence (P10636 561-689 P618L limits assumed): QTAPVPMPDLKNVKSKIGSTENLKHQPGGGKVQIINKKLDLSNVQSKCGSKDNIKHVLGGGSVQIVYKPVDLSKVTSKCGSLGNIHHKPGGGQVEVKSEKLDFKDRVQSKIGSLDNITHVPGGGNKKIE
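Read-out: fluorescence polarization of Alexa 594-labeled tau (0.24 uM), 555 nm excitation, 632 nm emission. Mixtures held 15 uM unlabeled K18 P301L, compound and 20 uM heparin, pH 7 acetate buffer, incubated 6 hr at 37 C.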
Tau fibril ThT: inhibitors of human tau fibril formation, thioflavin T binding; Potency, µM (doses to about 57.4 µM), for the others: top-dose activity, negative = inhibition, hits mostly inhibitors; 2.1% of 270,000 active; recombinant tau K18 P301L, heparin-induced fibrillization, ThT fluorescence; P10636; also: potency is read from the fitted curve at half-maximal effect; nearly all actives have a fitted effect of over 55% in size
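Heparin-induced (20 uM) aggregation of recombinant human K18 P301L tau, 15 uM unlabeled with 0.24 uM labeled, pH 7 acetate buffer, 6 hr at 37 C with compound. Fibrils quantified by 30 uM ThT fluorescence after 1 hr ambient incubation.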
Sfp PPTase inh: Sfp phosphopantetheinyl transferase inhibition; Biochemical Sfp PPTase activity, qHTS; Potency, µM, inactives show largest response in the series, negative = inhibition, usual class: inhibitors; 3.5% of 310,000 active; AID 1490;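 also: the enzyme is Sfp with the accession as filed and its product quenches rhodamine fluorescence; potency is read from the fitted curve at half-maximal effect; 0% = enzyme reaction without inhibitor and -100% = no enzyme wells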
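Fluorescence-quenching assay with 15 nM Sfp, 5 uM rhodamine-CoA and 12.5 uM BHQ-2-labelled ybbR peptide in pH 7.6 Hepes/MgCl2 buffer. Enzyme was pre-incubated with compound for 15 min at room temperature. Rate was taken from the 30-min fluorescence change (525/598 nm).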
FBPA coupling cs: inhibits coupling enzyme system, counter-screen for aldolase hits. coupling enzyme system counterscreen, AmpLite Red fluorescence. activity change, negative = inhibition, % at 58.2 µM, hits read low. 0.67% of 290,000 active. AID 2472; in the data active = activity change below about -30%
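First, compound is pin-transferred into glyceraldehyde-3-phosphate coupling-enzyme reagent at 57.5 uM final and held 10 min at RT. Next, substrate, coupling system and AmpLite Red are added. After 20 min RT, fluorescence (525/598 nm) is read.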
G9a inh: G9a (human) methyltransferase inhibition; G9a H3K9 monomethylation, AlphaScreen, 2 h; Potency, µM (titrated, usually from 102 µM), inactives show top-dose activity, negative = inhibition, most hits filed as inhibitors; 8.8% of 350,000 active; AID 504332; also: potency is read from the fitted curve at half-maximal effect; nearly all actives have a fitted effect of over 75% in size
Target sequence (Q96KQ7 913-1193 limits assumed): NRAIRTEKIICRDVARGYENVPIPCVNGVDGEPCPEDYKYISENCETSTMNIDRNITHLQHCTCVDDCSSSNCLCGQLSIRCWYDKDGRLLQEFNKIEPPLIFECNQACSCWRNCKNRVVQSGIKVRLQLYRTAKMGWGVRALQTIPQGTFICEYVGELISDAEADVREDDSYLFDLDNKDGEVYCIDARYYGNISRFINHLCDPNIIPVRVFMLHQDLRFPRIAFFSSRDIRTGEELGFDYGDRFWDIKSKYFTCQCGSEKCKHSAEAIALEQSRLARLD
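Quantitative HTS format: methyltransferase activity on a biotin-tagged H3K9 peptide is measured by AlphaScreen, using a rabbit anti-monomethyl-H3K9 antibody with streptavidin donor and anti-IgG acceptor beads. Final levels are 20 nM enzyme, 500 nM peptide, 20 uM SAM; 2 h RT.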
Tau fluor counter: counter-screen for tau fibril formation inhibitors; tau K18 P301L Alexa594 fluorescence, heparin fibrillization; Potency, µM (titrated, usually from 57.7 µM), inactives show at the top dose activity change, negative = decrease; 0.93% of 280,000 active; also: potency is read from the fitted curve at half-maximal effect; nearly all actives have a fitted effect of over 55% in size
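Human tau K18 P301L (15 uM unlabeled, 0.24 uM Alexa 594-labeled) in 100 mM sodium acetate pH 7 with 20 uM heparin, 6 hr at 37 C. ThT 30 uM added, 1 hr ambient; Alexa 594 FP and total fluorescence read at 555/632 nm.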
Numbers without * were called inactive; ? = inconclusive; / = no result shown; ! = not active in a repeat; [ ] = another dose, or the depositor's remark. Unless noted, calls follow the shape of the dose curve; as a rule, active = well fitted curve in the direction sought with a large enough effect; inconclusive = small, poorly fitted or top-dose-only effect, or another doubt; inactive = no such curve, though single readings can be large; an effect the other way counts as inactive or inconclusive. Unless noted, % is scaled to controls: 0 for no effect and ±100 for the full control effect.

SMILES	Tau fibril FP	Tau fibril ThT	Sfp PPTase inh	FBPA coupling cs	G9a inh	Tau fluor counter
CCOC(=O)N1CCC(Nc2c(Nc3cccc(CC)c3)c(=O)c2=O)CC1	?	?	-1%	0	-39%	14µM*[quencher]
N#CCCn1c(=O)c(-c2ccccc2)nc2cnc(N3CCOCC3)nc21	/	/	-5%	1	3%[0.501 µM]	/
O=C1C(Cc2ccccc2)Nc2ncnc(N3CCOCC3)c2N1Cc1ccc(Cl)cc1 (centres undefined)	/	/	/	/	4.5µM*	/
Cc1cc2cc(CCNC(=O)c3ccc(Br)o3)c(=O)[nH]c2cc1C	3%	?	28µM*	-5	18µM*	-4%
CCc1ccccc1N(CC(=O)N1CCCC1)S(C)(=O)=O	/	/	12%	3	6%	/
O=C(Cc1csc(NC(=O)Nc2cccc(Cl)c2)n1)NCc1cccnc1	/	/	/	/	35µM*	/
CCOC(=O)c1ccccc1NC(=O)COC(=O)CCC(=O)c1ccc(C)cc1	/	/	/	/	64%	/
CCCC1CC(C)(/C(C)=N\NC(N)=S)OC1=O (centres undefined)	-9%	2%	-26%	3	14%[0.501 µM]	-1%
COc1ccc(C(C(N)=O)c2ncc(C(F)(F)F)cc2Cl)cc1OC (centres undefined)	12%	0%	-1%	5	/	4%
Cc1occc1-c1nnc(SC(C)C(=O)Nc2ccccc2F)o1 (centres undefined)	/	/	/	/	-22%	/
CC[n+]1c(/C=C2\C=C(C)CC(C)(C)C2)sc2ccccc21	?	?	11µM*	-15	?	-28%
COc1ccc(NC(=O)CSc2nc3c(c(-c4cccs4)c2C#N)CN(C)CC3)cc1OC	?	25µM*	-19%	-12	?	25µM*[quencher]
CC1=C(C(=O)Nc2cccnc2)C(c2ccc(Cl)cc2)n2nc(SCc3ccccc3)nc2N1 (centres undefined)	-19%	-14%	/	/	-4%[59 µM]	-16%
COc1ccc(S(=O)(=O)NCC(c2ccco2)N2CCN(c3ccccc3)CC2)cc1OC (centres undefined)	6%	-14%	/	/	-8%[59 µM]	-20%
CC(C(=O)Nc1ccc(Br)cc1)N(C)CC(=O)NCc1ccco1 (centres undefined)	/	/	/	/	8.9µM*	/
O=C(Nc1cc(S(=O)(=O)N2CCCCC2)ccc1N1CCOCC1)c1ccc(F)cc1	/	/	/	/	-33%	/
CC1C[N+](=C2C=C(N3CCOCC3)CC(C)(C)C2)CC(C)O1 (centres undefined)	3%	-13%	?	2	-7%[12.7 µM]	-6%
CCOc1ccccc1CNC(=O)c1cc2c(=O)n(Cc3cccnc3)ccc2nc1C	-2%	-8%	/	/	-1%[59 µM]	-5%
CCNc1nc(NCC)n2c(SCc3nc4ccccc4c(=O)[nH]3)nnc2n1	4%	-1%	14%	-2	2%[12.7 µM]	8%
Cc1[nH]c2ccccc2c1/C=N/NC(=O)Nc1ccccc1	11%	?	16%	3	1%	?
CCOC(=O)c1ccc(NS(=O)C23CC4CC(CC(C4)C2)C3)cc1 (centres undefined)	4%	-8%	7%	-1	5µM*	1%
COc1ccc(C(=O)COC(=O)c2ccc3c(c2)OCCO3)c(OC)c1	/	/	/	/	5%[0.501 µM]	/
CC(C)COC(=O)/C(C#N)=C\c1ccc(-c2ccccc2Cl)o1	5%	?	/	/	-5%[59 µM]	-24%
O=S(=O)(Nc1nc2c(s1)CCCC2)c1ccc(F)cc1	8%	-9%	17%	0	10µM*	-3%
O=[N+]([O-])c1cccc(-c2nc3ccc([N+](=O)[O-])cc3[nH]2)c1	12%	?	9%	-9	79µM*	?
SMILES	Tau fibril FP	Tau fibril ThT	Sfp PPTase inh	FBPA coupling cs	G9a inh	Tau fluor counter
CCC(=O)N1c2ccccc2NC2=C(C(=O)CC(c3ccco3)C2)C1c1ccco1 (centres undefined)	5%	-8%	-21%	0	-51%[12.7 µM]	2%
O=C(O)CC(NS(=O)(=O)Cc1ccccc1)c1cccc([N+](=O)[O-])c1 (centres undefined)	/	/	20%	3	12%	/
CCOC(=O)c1nnsc1Nc1ccc(C)c(C)c1	-1%	?	-26%	-2	7.1µM*	-15%
FC(F)(F)c1ccccc1/C=N/N1CCN(Cc2ccccc2)CC1	9%	-2%	-18%	2	7.1µM*	-2%
COc1ccc2cc(S(=O)(=O)c3ccccc3F)c(=O)oc2c1	-16%	-4%	/	/	-25%[59 µM]	-18%
C[n+]1cn(Cc2ccc(C#N)cc2)c2ccccc21	/	/	1%	2	0%	/
O=C1CC(N2CCC(c3nc4ccccc4[nH]3)CC2)C(=O)N1c1ccccc1F (centres undefined)	-5%	-9%	8%	1	35µM*	0%
COc1cccc(N2CCN(C(=O)C3CCN(S(=O)(=O)c4cccs4)CC3)CC2)c1	8%	-12%	-13%	-1	?	-20%
O=C(COC(=O)c1cc2ccccc2cc1O)NC(=O)NCc1ccco1	?	?	?	0	?	-28%
CCOCCc1nn2c(=O)cc(COC(=O)c3ccc(NC(=O)c4ccc(F)cc4)cc3)nc2s1	3%	13%	/	/	15%[12.7 µM]	12%
O=C(O)c1ccc2c(c1)C1C=CCC1C(c1ccncc1)N2 (centres undefined)	?	25µM*	?	-31*	?	?
O=C(N/N=C/c1ccc(C(F)(F)F)cc1)c1ccc(O)cc1	-2%	-6%	7%	1	10%	-10%
Cc1cc(Cl)c(OCCCN(C)C)c(Br)c1	-3%	7%	-7%	-3	11µM*	9%
CCCOc1ccc(CC(=O)NNC(=S)Nc2ccccc2)cc1Br	13%	?	9%	2	?	-29%
CN(C)c1ccc(/C=N/n2c(C3CCCCC3)n[nH]c2=S)cc1	/	/	-20%	1	10µM*	/
C/C=C/c1cc(CN2CCN(c3ccc(OC)cc3)CC2)c(O)c(OC)c1	?	?	1%	-4	35µM*	?
NC(=O)CC(NC(=O)c1ccccc1)c1ccc(NC2CCN(Cc3ccccc3)CC2)c([N+](=O)[O-])c1 (centres undefined)	/	/	7%	2	50µM*	/
C/C(=N\Nc1ccc(S(N)(=O)=O)cc1[N+](=O)[O-])c1ccco1	-4%	5µM*	-27%	1	?	?
Cc1cc(C(C)(C)C)nc2[nH]n(-c3ccccc3)c(=O)c12	2%	-25%	6%	0	-1%	-9%
Cc1sc(NC(=O)c2ccco2)c(C(c2ccc(F)cc2)N2CCN(C)CC2)c1C (centres undefined)	?	?	-14%	3	45µM*	-22%
COc1ccc(-c2sc(NC(=O)c3ccc(C)cc3)nc2-c2ccc([N+](=O)[O-])cc2)cc1	6%	?	23%	-1	30%[0.501 µM]	-19%
COc1cccc(/C=N/Nc2snc(SC)c2C#N)c1O	10%	?	7%	0	50µM*	?
